Measured values published in PubChem BioAssay (NCI).
Values joined by “and” are separate entries in the source; they are usually repeats but may differ in a detail not shown here. Identical values can stand only once. About 83,000 compounds went through this panel and 20% of them were active in at least one assay; those are over-represented in the sample as a whole.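 The test compound was applied at a single concentration to cells in 96-well plates for 48 hours, and percent growth was recorded.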 Active and inactive are the calls of the source. How the source made its calls: active means growth percent below 10; inactive means the rest.

Tests used:
Assay in all cases: NCI-60 one-dose screen, 48 h (100 = growth as untreated, 0 = no growth, -100 = all killed)
Details in all cases: 10 µM unless noted
SK-MEL-2 melanoma = test system: SK-MEL-2 melanoma
EKVX NSCLC = test system: EKVX NSCLC
SN12C renal = test system: SN12C renal
UO-31 renal = test system: UO-31 renal
TK-10 renal = test system: TK-10 renal
ACHN renal = test system: ACHN renal
CAKI-1 renal = test system: CAKI-1 renal
A498 renal = test system: A498 renal
MOLT-4 leukemia = test system: MOLT-4 leukemia
CCRF-CEM leukemia = test system: CCRF-CEM leukemia

Row | SMILES | growth (SK-MEL-2 melanoma) | growth (EKVX NSCLC) | growth (SN12C renal) | growth (UO-31 renal) | growth (TK-10 renal) | growth (ACHN renal) | growth (CAKI-1 renal) | growth (A498 renal) | growth (MOLT-4 leukemia) | growth (CCRF-CEM leukemia)
1 | CN(C=O)c1ccccc1 | 103% (inactive) | 86.6% (inactive) | 93.3% (inactive) | 65.5% (inactive) | 121% (inactive) | 92% (inactive) | 88.2% (inactive) | 98% (inactive) | 97.5% (inactive) | –
2 | COc1cc2c(cc1O)C(=O)CCCC2 | 98% (inactive) | 81.6% (inactive) | 111% (inactive) | 90.4% (inactive) | 110% (inactive) | 96.9% (inactive) | 73.3% (inactive) | 116% (inactive) | 83.9% (inactive) | –
3 | CCCC(=O)Oc1ccc(CC)cc1 | 107% (inactive) | 99% (inactive) | 98.5% (inactive) | 93.7% (inactive) | 97.2% (inactive) | 107% (inactive) | 96.1% (inactive) | 78.1% (inactive) | 101% (inactive) | –
4 | CCC(=O)Oc1ccc(OCc2ccccc2)cc1 | 123% (inactive) | 97.2% (inactive) and 105% (inactive) | 110% (inactive) and 81.6% (inactive) | 45.6% (inactive) and 30.4% (inactive) | 92.1% (inactive) | 18.4% (inactive) and 13.3% (inactive) | 61.2% (inactive) and 3.23% (active) | 120% (inactive) and 93.1% (inactive) | 74.4% (inactive) and 75.2% (inactive) | –
5 | O=[N+]([O-])c1ccc(NC2CCCCC2)nc1 | 104% (inactive) and 107% (inactive) | 101% (inactive) and 106% (inactive) | 104% (inactive) and 108% (inactive) | 90% (inactive) and 76.3% (inactive) | 103% (inactive) and 101% (inactive) | 101% (inactive) and 97.5% (inactive) | 96.7% (inactive) and 95.7% (inactive) | 102% (inactive) | 95.2% (inactive) and 106% (inactive) | –
6 | O=C(NC(CSSCC(NC(=O)OCc1ccccc1)C(=O)O)C(=O)O)OCc1ccccc1 (stereo unspecified) | 95.4% (inactive) and 102% (inactive) | 94.8% (inactive) | 83.3% (inactive) and 105% (inactive) | 67.6% (inactive) and 98% (inactive) | 59.4% (inactive) | 88.6% (inactive) and 98.9% (inactive) | 72.1% (inactive) and 99.3% (inactive) | 68.2% (inactive) and 99% (inactive) | 52.1% (inactive) and 82% (inactive) | 87.3% (inactive)
7 | CCOC(=O)c1csc(N)n1 | 103% (inactive) | 99.2% (inactive) and 99% (inactive) | 100% (inactive) and 105% (inactive) | 88.5% (inactive) and 91.9% (inactive) | 111% (inactive) and 97.3% (inactive) | 102% (inactive) and 104% (inactive) | 66.6% (inactive) | 93.5% (inactive) | 79.3% (inactive) and 106% (inactive) | –
8 | CC(C)=NOC(C)C(=O)O (stereo unspecified) | 107% (inactive) | 95.9% (inactive) | 94.1% (inactive) | 97.5% (inactive) | 104% (inactive) | 102% (inactive) | 104% (inactive) | 89.2% (inactive) | 105% (inactive) | –
9 | CCN(CC)C(CC(=O)c1ccccc1)C(=O)c1ccccc1 (stereo unspecified) | 110% (inactive) | 98.2% (inactive) | 93.4% (inactive) | 84.1% (inactive) | 70.2% (inactive) | 71.2% (inactive) | 101% (inactive) | 75.1% (inactive) | 27.9% (inactive) | –
10 | ON=C(C1CCCCC1)C1CCCCC1 | 107% (inactive) | 97.8% (inactive) | 99.9% (inactive) | 89.3% (inactive) | 90.2% (inactive) | 101% (inactive) | 87.4% (inactive) | 94.7% (inactive) | 114% (inactive) | 99.8% (inactive)
11 | O=C(O)C#Cc1ccc(Cl)cc1 | 98.4% (inactive) | 104% (inactive) | 98.4% (inactive) | 95.6% (inactive) | 109% (inactive) | 103% (inactive) | 95.4% (inactive) | 73.1% (inactive) | 87.5% (inactive) | 103% (inactive)
12 | CC1CCC(=O)N1c1ccc(N)cc1 (stereo unspecified) | 99.7% (inactive) | 104% (inactive) | 106% (inactive) | 93.7% (inactive) | 94.8% (inactive) | 104% (inactive) | 102% (inactive) | 98.4% (inactive) | 105% (inactive) | –
